Results as given in PubChem BioAssay AID1159580 (chemical genetic matrix, 2015).
The whole screen tested about 5,500 compounds, of which about 2,000 (36%) were called active. About 18% were inconclusive and are not listed. Rule as the data show it: active = normalized growth mostly below about 0.91 (no sharp cut-off); inconclusive = no clear call, values can overlap the other calls; inactive = mostly above about 0.92. This is one part of the list.

Test: chemical genetic growth profiling, strain panel (AID 1159580);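 also: tested at 20 µM; growth read once vehicle control cultures reached saturation at 30 °C; 1 = growth at the plate median or of vehicle wells; lower values mean less growth of the strain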
Conditions: S. cerevisiae deletion strains, growth OD
[1] = locus YHR030C, strain SLT2, hits give low values
[2] = locus YHR079C, strain IRE1, hits give low values
[3] = locus YJL095W, strain BCK1, hits give low values
[4] = locus YJR066W, strain TOR1, hits give low values
[5] = locus YLR113W, strain HOG1, hits give low values
[6] = locus YNL183C, strain NPR1, hits give low values
[7] = locus YOR231W, strain MKK1, hits give low values
[8] = locus YPL256C, strain CLN2, hits give low values

Measured: normalized growth

CC(=O)Nc1ccc(S(=O)(=O)Nc2ccccc2Oc2ccc(Cl)cc2Cl)cc1
inactive: locus YAR019C, strain CDC15, hits give low values 0.998 | locus YBL105C, strain PKC1, hits give low values 0.996 | locus YBR135W, strain CKS1, hits give low values 0.993 | locus YBR136W, strain MEC1, hits give low values 0.993 | locus YBR160W, strain CDC28, hits give low values 0.996 | locus YDL017W, strain CDC7, hits give low values 0.997 | locus YDL028C, strain MPS1, hits give low values 0.995 | locus YDL101C, strain DUN1, hits give low values 1 | locus YDL108W, strain KIN28, hits give low values 0.999 | locus YDL132W, strain cdc53, hits give low values 0.995 | locus YDL214C, strain PRR2, hits give low values 0.984 | locus YDR052C, strain DBF4, hits give low values 0.993 | locus YDR054C, strain cdc34, hits give low values 0.986 | locus YDR226W, strain ADK1, hits give low values 1 | locus YDR477W, strain SNF1, hits give low values 0.983 | locus YER123W, strain YCK3, hits give low values 1.02 | locus YER133W, strain GLC7, hits give low values 0.991 | locus YFL009W, strain cdc4, hits give low values 0.993 | locus YFL029C, strain CAK1, hits give low values 0.985 | locus YFR003C, strain YPI1, hits give low values 0.999 | locus YFR019W, strain FAB1, hits give low values 0.993 | locus YFR028C, strain CDC14, hits give low values 0.993 | locus YGR040W, strain KSS1, hits give low values 0.986 | locus YGR052W, strain FMP48, hits give low values 1.09 | locus YGR092W, strain DBF2, hits give low values 1 | [1] 1 | [2] 1.01 | locus YHR082C, strain KSP1, hits give low values 1.04 | locus YHR205W, strain SCH9, hits give low values 0.987 | locus YIL147C, strain SLN1, hits give low values 0.992 | [3] 1.03 | locus YJL128C, strain PBS2, hits give low values 0.965 | locus YJL157C, strain FAR1, hits give low values 0.992 | locus YJR016C, strain ILV3, hits give low values 0.996 | locus YJR066W, strain TOR1 (second series), hits give low values 0.97 | [4] 1.01 | locus YKL048C, strain ELM1, hits give low values 0.986 | locus YKL067W, strain YNK1, hits give low values 0.985 | locus YKL101W, strain HSL1, hits give low values 0.98 | locus YKL193C, strain SDS22, hits give low values 0.994 | locus YKL203C, strain TOR2, hits give low values 1.04 | [5] 0.959 | locus YLR133W, strain CKI1, hits give low values 0.98 | locus YLR403W, strain SFP1, hits give low values 0.995 | locus YML070W, strain DAK1, hits give low values 1.01 | locus YMR001C, strain CDC5, hits give low values 0.999 | locus YMR205C, strain PFK2 (second series), hits give low values 0.99 | locus YMR277W, strain FCP1, hits give low values 0.995 | locus YNL006W, strain LST8, hits give low values 0.999 | locus YNL020C, strain ARK1, hits give low values 0.992 | locus YNL161W, strain CBK1, hits give low values 0.995 | [6] 1.01 | locus YNL207W, strain RIO2, hits give low values 0.995 | locus YNL222W, strain SSU72, hits give low values 0.995 | locus YNL307C, strain MCK1 (second series), hits give low values 1.01 | locus YOL078W, strain AVO1, hits give low values 0.995 | locus YOL136C, strain PFK27, hits give low values 1 | locus YOR061W, strain CKA2, hits give low values 0.98 | locus YOR119C, strain RIO1, hits give low values 0.994 | [7] 0.994 | locus YOR329C, strain SCD5, hits give low values 0.999 | locus YPL031C, strain PHO85, hits give low values 0.995 | locus YPL153C, strain RAD53, hits give low values 0.994 | locus YPL204W, strain HRR25, hits give low values 0.996 | locus YPL209C, strain IPL1, hits give low values 0.998 | [8] 0.929 | locus YPR025C, strain CCL1, hits give low values 0.996 | locus YPR106W, strain ISR1, hits give low values 0.998 | locus YPR111W, strain DBF20, hits give low values 0.99 | strain NNK1, hits give low values 0.994 | strain TSCII, hits give low values 0.999

CCCCCCCCCCOc1cc2c(=O)c(C(=O)OCC)c[nH]c2cc1OCC
inactive: [1] 1 | [2] 0.989 | [3] 0.978 | [4] 0.962 | [5] 0.942 | [6] 0.971 | [7] 0.977 | [8] 0.993

CCCOc1ccc(C(=O)OCCN(CC)CC)cc1N
inactive: locus YAL021C, strain ccr4, hits give low values 0.979 | locus YAL026C, strain drs2, hits give low values 1.01 | locus YAL030W, strain snc1, hits give low values 1 | locus YBL061C, strain skt5, hits give low values 1 | locus YBR009C, strain hhf1, hits give low values 1.03 | locus YBR023C, strain chs3, hits give low values 1.02 | locus YBR171W, strain sec66, hits give low values 1.02 | locus YBR231C, strain swc5, hits give low values 1.01 | locus YBR279W, strain paf1, hits give low values 1.01 | locus YCL011C, strain gbp2, hits give low values 1 | locus YCL016C, strain dcc1, hits give low values 1 | locus YCL061C, strain MRC1, hits give low values 1 | locus YCL069W, strain vba3, hits give low values 0.999 | locus YCR088W, strain abp1, hits give low values 1.01 | locus YDL005C, strain med2, hits give low values 1.01 | locus YDL040C, strain nat1, hits give low values 1 | locus YDR001C, strain nth1, hits give low values 1 | locus YDR069C, strain doa4, hits give low values 1.01 | locus YDR137W, strain rgp1, hits give low values 1.04 | locus YDR159W, strain sac3, hits give low values 1.02 | locus YDR195W, strain ref2 0.964 | locus YDR297W, strain sur2, hits give low values 1 | locus YDR334W, strain swr1, hits give low values 0.995 | locus YDR335W, strain msn5, hits give low values 1 | locus YDR392W, strain spt3, hits give low values 1.02 | locus YEL003W, strain gim4, hits give low values 1.01 | locus YEL037C, strain rad23, hits give low values 0.979 | locus YEL061C, strain CIN8 (second series), hits give low values 1 | locus YER015W, strain faa2, hits give low values 1.03 | locus YER016W, strain bim1, hits give low values 1 | locus YER111C, strain swi4, hits give low values 0.999 | locus YER155C, strain BEM2 (second series), hits give low values 1 | locus YFR010W, strain ubp6, hits give low values 0.996 | locus YGL167C, strain pmr1, hits give low values 1.01 | locus YGL173C, strain kem1, hits give low values 1 | locus YGL227W, strain vid30, hits give low values 1 | locus YGL240W, strain doc1, hits give low values 1.02 | locus YGL253W, strain hxk2, hits give low values 1.01 | locus YHR013C, strain ard1, hits give low values 1.01 | locus YHR027C, strain rpn1, hits give low values 1 | [1] 1.05 | [2] 1.04 | locus YHR142W, strain chs7, hits give low values 0.981 | locus YJL092W, strain hpr5, hits give low values 1 | locus YJL095W, strain BCK1 (second series), hits give low values 1 | [3] 1 | locus YJL115W, strain asf1, hits give low values 1 | locus YJL129C, strain trk1, hits give low values 0.995 | locus YJL154C, strain vps35, hits give low values 1.01 | locus YJL164C, strain tpk1, hits give low values 0.999 | locus YJL166W, strain qcr8, hits give low values 1 | locus YJL187C, strain SWE1, hits give low values 1 | [4] 0.972 | locus YKL160W, strain elf1, hits give low values 0.989 | locus YKR026C, strain gcn3, hits give low values 0.984 | locus YKR091W, strain srl3, hits give low values 1 | locus YLL001W, strain dnm1, hits give low values 1.01 | locus YLL026W, hits give low values 1.01 | locus YLL041C, strain sdh2, hits give low values 0.998 | locus YLR027C, strain aat2, hits give low values 1 | [5] 0.968 | locus YLR221C, strain rsa3, hits give low values 1 | locus YLR258W, strain gsy2, hits give low values 1.01 | locus YLR262C, strain YPT6 (second series), hits give low values 1.01 | locus YLR320W, strain mms22, hits give low values 1.02 | locus YLR342W, strain FKS1, hits give low values 0.999 | locus YLR357W, strain rsc2, hits give low values 1.01 | locus YLR370C, strain arc18, hits give low values 1.01 | locus YLR384C, strain iki3, hits give low values 1 | locus YML120C, strain ndi1, hits give low values 1.01 | locus YMR058W, strain fet3, hits give low values 1.01 | locus YMR125W, strain sto1, hits give low values 1.02 | locus YMR129W, hits give low values 1.01 | locus YMR205C, strain PFK2, hits give low values 1.04 | locus YMR231W, strain pep5, hits give low values 1 | locus YNL071W, strain lat1, hits give low values 1 | [6] 0.966 | locus YNL209W, strain ssb2, hits give low values 1 | locus YNL248C, strain rpa49, hits give low values 0.971 | locus YNL322C, strain KRE1 (second series), hits give low values 1.01 | locus YNR049C, strain mso1, hits give low values 1 | locus YOR001W, strain rrp6, hits give low values 0.984 | locus YOR070C, strain gyp1, hits give low values 1.02 | locus YOR080W, strain dia2, hits give low values 1 | locus YOR083W, strain WHI5, hits give low values 0.986 | locus YOR106W, strain vam3, hits give low values 0.994 | [7] 1.03 | locus YOR265W, strain rbl2, hits give low values 1 | locus YOR270C, strain vph1, hits give low values 1.04 | locus YOR290C, strain snf2, hits give low values 1.01 | locus YPL051W, strain arl3, hits give low values 0.997 | locus YPL078C, strain atp4, hits give low values 0.98 | locus YPL106C, strain sse1, hits give low values 1.01 | locus YPL240C, strain hsp82, hits give low values 0.988 | [8] 1.02
